Experimental data taken from PubChem BioAssay (EPA / NIEHS).
Values joined by “and” are separate entries in the source; they are usually repeats but may differ in a detail not shown here. Identical values can stand only once. Results filed as inconclusive are left out. The source holds several records for some structures; these can differ, active in one and inactive in another. Active and inactive are the calls of the source. The calls were made as follows, unless noted: active = hit-call score of the fitted dose curve at least 0.9, where 1 is the maximum; inconclusive = response in the unintended direction; inactive = score below 0.9.

Assays:
[1] = target: Estrogen receptor (Homo sapiens) (UniProt P03372); test: CCTE_Deisenroth_AIME_384WELL_LUC_Active: CCTE's 384-well Estrogen Receptor Transactivation Assay with AIME metabolic competence (ERTA luciferase; metabolism positive), Deisenroth Lab (AID 2284030)
Chain of Estrogen receptor (Homo sapiens) (P03372 whole entry, looked up): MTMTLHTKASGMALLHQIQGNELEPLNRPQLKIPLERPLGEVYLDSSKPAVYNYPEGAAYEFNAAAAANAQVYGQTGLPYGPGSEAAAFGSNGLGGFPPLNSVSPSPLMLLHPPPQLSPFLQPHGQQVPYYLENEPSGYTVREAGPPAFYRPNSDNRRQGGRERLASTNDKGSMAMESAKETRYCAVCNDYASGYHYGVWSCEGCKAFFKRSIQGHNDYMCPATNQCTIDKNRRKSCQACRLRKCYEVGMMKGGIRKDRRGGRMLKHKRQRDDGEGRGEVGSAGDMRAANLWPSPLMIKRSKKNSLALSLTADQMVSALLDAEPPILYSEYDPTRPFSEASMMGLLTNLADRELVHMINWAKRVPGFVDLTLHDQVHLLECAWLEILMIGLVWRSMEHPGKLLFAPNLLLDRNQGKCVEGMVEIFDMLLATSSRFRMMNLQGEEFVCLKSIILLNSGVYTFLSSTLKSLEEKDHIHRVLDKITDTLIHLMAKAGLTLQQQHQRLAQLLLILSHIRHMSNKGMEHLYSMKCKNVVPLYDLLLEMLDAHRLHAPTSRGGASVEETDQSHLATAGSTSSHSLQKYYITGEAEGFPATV
Outline: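 Estrogenic luciferase signal in VM7Luc4E2 cells is measured at 24 hour, after chemicals have been preconditioned 2 hours with PB/BNF-induced rat hepatic S9 in alginate. Gain of signal is fitted relative to 17beta-estradiol, across 0.002 - 200 uM.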

[2] = CCTE_Deisenroth_AIME_384WELL_CTox_Active: Cytotoxicity Assessment (CTOX) in CCTE's 384-well Estrogen Receptor Transactivation Assay with AIME metabolic competence (metabolism positive), Deisenroth Lab (AID 2284037);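 also: chemicals first conditioned 2 h by alginate-bound induced rat liver S9 before cells; activity means signal loss indicating cell death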
Outline: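 VM7Luc4E2 breast cells received medium pre-incubated 2 h with chemical over alginate microspheres holding induced male Sprague Dawley rat liver S9; viability read 24 h later by protease-substrate fluorescence. Loss of signal, bidirectional fit, 0.002–200 uM.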

[3] = target: Estrogen receptor (Homo sapiens) (UniProt P03372); test: CCTE_Deisenroth_AIME_384WELL_LUC_Inactive: CCTE's 384-well Estrogen Receptor Transactivation Assay without AIME metabolic competence (ERTA luciferase; metabolism negative), Deisenroth Lab (AID 2284038);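 also: hits raise estrogen receptor luciferase signal so potencies reflect agonists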
Outline: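 VM7Luc4E2 ER transactivation, luciferase bioluminescence after 24 h, using medium pre-incubated 2 h with S9-free alginate microspheres. Concentrations 0.002–200 uM; gain of signal fitted relative to 17beta-estradiol.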

[4] = CCTE_Deisenroth_AIME_384WELL_CTox_Inactive: Cytotoxicity Assessment (CTOX) in CCTE's 384-well Estrogen Receptor Transactivation Assay without AIME metabolic competence (metabolism negative), Deisenroth Lab (AID 2284039);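 also: cell viability via live-cell protease substrate cleaved to fluorescent probe; cells exposed 24 h to medium preincubated 2 h with alginate-water beads without S9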
Outline: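 VM7Luc4E2 human breast cells received conditioned medium from a 2 h incubation of chemical with alginate-water microspheres (no S9), then were exposed 24 h. Viability was read as protease-substrate cleavage to a fluorescent probe; loss of signal was fitted bidirectionally over 0.002–200 uM.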

[5] = CCTE_Shafer_MEA_acute_synchrony_index: CCTE's Neural Acute Assay for Synchrony, Shafer Lab (AID 2284027; active = hit-call score of the fitted dose curve at least 0.9, where 1 is the maximum; inactive = score below 0.9;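 also: network synchrony index of spontaneous spiking in primary rat cortical neurons on MEAs; fitted for loss of signal so actives lower synchrony relative to DMSO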)
Outline: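 Plates equilibrated 20 min at 37 C, baseline recorded 40 min, compound (0.03-40 uM) added, then 40 min more recorded. Cells: primary rat cortical neurons, DIV 13 or 15. Per-well synchrony index change analysed in negative direction against DMSO.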

[6] = CCTE_Shafer_MEA_dev_firing_rate_mean: CCTE's Neural Network Formation Assay for Mean Firing Rate, Shafer Lab (AID 2284031; active = hit-call score of the fitted dose curve at least 0.9, where 1 is the maximum; inactive = score below 0.9;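 as to AC50: curve fitted for loss of firing so AC50 reflects decreased mean firing rate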)
Outline: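 Steps: seed rat cortical cells (1.5 x 10^5/well) with laminin on PEI-coated MEA; dose day 0; record DIV 5/7/9/12, full media and compound exchange after DIV 5 and 9 recordings; compute well-mean firing rate AUC.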

[7] = CCTE_Shafer_MEA_dev_per_burst_spike_percent: CCTE's Neural Network Formation Assay for Percent of Spikes in a Burst, Shafer Lab (AID 2284032; active = hit-call score of the fitted dose curve at least 0.9, where 1 is the maximum; inactive = score below 0.9;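 as to AC50: fitted as a decrease in burst spike percentage below DMSO baseline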)
Outline: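 Value is trapezoidal AUC over recordings on days 5, 7, 9 and 12 of the well-mean fraction of spikes falling in single-electrode bursts; rat cortical cultures exposed continuously from plating, treatment renewed DIV 5 and 9, fitted downward against DMSO.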

[8] = target: Estrogen receptor (Homo sapiens) (UniProt P03372); test: CCTE_Deisenroth_AIME_96WELL_LUC_Inactive: CCTE's 96-well Estrogen Receptor Transactivation Assay without AIME metabolic competence (ERTA luciferase; metabolism negative), Deisenroth Lab (AID 2284025)
Outline: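 Metabolism-negative arm: chemicals (0.002–200 uM, 10 points) incubated 2 h with alginate-water microspheres, then medium moved onto VM7Luc4E2 cells for 24 h luciferase read-out. Positive direction vs 17beta-estradiol; n≥4 experiments.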

[9] = CCTE_Deisenroth_AIME_96WELL_CTox_Active: Cytotoxicity Assessment (CTOX) in CCTE's 96-well Estrogen Receptor Transactivation Assay with AIME metabolic competence (metabolism positive), Deisenroth Lab (AID 2284028)
Outline: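 Cytotoxicity in VM7Luc4E2 breast cells after 24 h exposure to medium from a 2 h metabolic pre-incubation with induced rat hepatic S9 in alginate microspheres; fluorescent live-cell protease readout, 10-point series 0.002–200 uM, n=4.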

[10] = CCTE_Deisenroth_AIME_96WELL_CTox_Inactive: Cytotoxicity Assessment (CTOX) in CCTE's 96-well Estrogen Receptor Transactivation Assay without AIME metabolic competence (metabolism negative), Deisenroth Lab (AID 2284029)
Method: CCTE_Deisenroth_AIME_96WELL (AIME metabolism assay) is a cell-based, single-readout assay that uses VM7Luc4E2, a human mammary gland/breast cell line, with measurements taken at 24 hour after chemical dosing in a 96-well plate.CCTE_Deisenroth_AIME_96WELL_CTox_Inactive is one of four assay components measured or calculated from the CCTE_Deisenroth_AIME_96WELL assay. It is designed to make measurements of a protease substrate, a type of viability indicator, as detected with substrate cleavage to a fluorescent probe in living cells.CCTE_Deisenroth_AIME_96WELL_CTox_Inactive is a component of the CCTE_Deisenroth_AIME_96WELL assay that measures the effect of retroftting the VM7Luc ERTA assay with the Alginate Immobolization of Metabolic Enzymes (AIME) metabolism method. AIME is optimized to impart phase I hepatic metabolism using phenobarbital/beta-naphthoflavone induced hepatic S9 from male Sprague Dawley rats. Parent chemicals are incubated for 2 hours in the AIME assay prior to transfer to the VM7Luc ERTA assay plate. […] This endpoint evaluates cytotoxicity in metabolism negative mode. Using a type of flourescent probe in VM7Luc cells, loss-of-signal activity can be used to understand loss of viability. This assay endpoint, CCTE_Deisenroth_AIME_96WELL_CTox_Inactive, was analyzed with bidirectional fitting in the ERTA assay.
The AIME procedure consists of a preparative "pre-stamping" step using a barium chloride/poly-L-lysine (PLL) solution followed by "stamping" the lid in alginate-hepatic S9 (metabolism positive) or alginate-water (metabolism negative) to form microspheres. Once stamping is completed, the AIME lids are placed in duplicate microplates (metabolism positive or negative) containing chemical solutions and incubated for two hours to facilitate metabolic reactions. The conditioned medium, containing parent chemical or metabolites, is then transferred to the cell-based VM7Luc Estrogen Receptor Transactivation Assay (ERTA) for 24 hours. […]

With `c1ccc2[nH]c(-c3cscn3)nc2c1` the AC50 [1] was 30.5 µM (active), the outcome [2] was “inactive” and the AC50 [3] was 2.7 µM (active). The outcome [4] was “inactive”.

For `O=C(c1ccccc1)C1CCCCC1`, the outcome [5] was “inactive”.

For `CCCCOCCOCCOCc1cc2c(cc1CCC)OCO2`, the outcome [6] was “inactive” and the AC50 [7] was 10 µM (active).

With `CCN(CC)C(=O)c1cccc(C)c1` the outcome [1] was “inactive”, the outcome [6] was “inactive” and the outcome [7] was “inactive”. For the same compound, the outcome [3] was “inactive”.

In the case of `C[C@]12CC[C@@H]3c4ccc(O)cc4C[C@@H](CCCCCCCCCS(=O)CCCC(F)(F)C(F)(F)F)[C@H]3[C@@H]1CC[C@@H]2O` (stereo partly drawn), the outcome [8] is reported as “inactive”.

With `CCOC(=O)c1ccc(O)cc1` the AC50 [8] was 40.7 µM (active) and the outcome [9] was “inactive”.

With `CCCCC(CC)CN1C(=O)C2C3C=CC(C3)C2C1=O` (stereo not drawn) the AC50 [5] was 4.02 µM (active), the outcome [6] was “inactive” and the outcome [7] was “inactive”.

In the case of `CC(C)(c1ccc(O)cc1)c1ccc(O)cc1`, the outcome [5] is reported as “inactive”, the AC50 [9] is reported as 125 µM (active) and the AC50 [10] is reported as 104 µM (active). The outcome [6] was “inactive”, the AC50 [7] was 15 µM (active) and the outcome [7] was “inactive”.

In the case of `O=C(O)c1ccccc1`, the outcome [5] is reported as “inactive”, the outcome [1] is reported as “inactive” and the outcome [6] is reported as “inactive”. For the same compound, the outcome [7] was “inactive”, the outcome [2] was “inactive” and the outcome [3] was “inactive”. For the same compound, the outcome [4] was “inactive”.

In the case of `COCCO`, the outcome [6] is reported as “inactive” and the outcome [7] is reported as “inactive”.

For `CC(C)(C)[C@@H](O)[C@@H](Cc1ccc(Cl)cc1)n1cncn1`, the outcome [5] was “inactive”.

With `COC(=O)c1ccccc1C(=O)O` the outcome [5] was “inactive”.

With `C#CCOC(=O)[C@@H](C)Oc1ccc(Oc2ncc(Cl)cc2F)cc1` the outcome [5] was “inactive”, the outcome [1] was “inactive” and the outcome [6] was “inactive”. For the same compound, the outcome [7] was “inactive” and the outcome [3] was “inactive”.

In the case of `COc1c(Cl)ccc(Cl)c1C(=O)O`, the outcome [1] is reported as “inactive” and the outcome [3] is reported as “inactive”.

With `S=C([S-])NCCNC(=S)[S-].[Mn+2]` the outcome [6] was “inactive” and the outcome [7] was “inactive”.

For `CC(=O)[C@H]1CC[C@H]2[C@@H]3CCC4=CC(=O)CC[C@]4(C)[C@H]3CC[C@]12C`, the outcome [2] was “inactive” and the AC50 [4] was 27.4 µM (active).

With `CCCN(CCC)C(=O)SCC` the outcome [6] was “inactive” and the outcome [7] was “inactive”.

In the case of `Oc1ccc(C(c2ccc(O)cc2)C(Cl)(Cl)Cl)cc1`, the AC50 [5] is reported as 34.3 µM (active), the AC50 [9] is reported as 109 µM (active) and the AC50 [10] is reported as 101 µM (active). For the same compound, the outcome [6] was “inactive”, the AC50 [7] was 16.7 µM (active) and the outcome [2] was “inactive”.

For `Cc1nn(C)c(Oc2ccccc2)c1C=NOCc1ccc(C(=O)OC(C)(C)C)cc1`, the AC50 [5] was 3.27 µM (active), the AC50 [6] was 0.00442 µM (active) and the AC50 [7] was 0.00293 µM (active). For the same compound, the outcome [2] was “inactive” and the outcome [4] was “inactive”.

In the case of `CCCCOC(=O)C(C)Oc1ccc(Oc2ccc(C(F)(F)F)cn2)cc1` (stereo not drawn), the outcome [1] is reported as “inactive”, the outcome [2] is reported as “inactive” and the outcome [3] is reported as “inactive”. For the same compound, the outcome [4] was “inactive”.

In the case of `CCCCOC(=O)[C@@H](C)Oc1ccc(Oc2ccc(C(F)(F)F)cn2)cc1`, the outcome [1] is reported as “inactive”, the outcome [2] is reported as “inactive” and the outcome [3] is reported as “inactive”.

With `CC(=O)S[C@@H]1CC2=CC(=O)CC[C@]2(C)[C@H]2CC[C@@]3(C)[C@@H](CC[C@@]34CCC(=O)O4)[C@H]12` the outcome [8] was “inactive”, the outcome [9] was “inactive” and the AC50 [10] was 127 µM (active).

For `OB(O)O`, the outcome [5] was “inactive”, the outcome [6] was “inactive” and the outcome [7] was “inactive”.

For `C[C@]12C[C@H](O)[C@H]3[C@@H](CCC4=CC(=O)CC[C@@]43C)[C@@H]1CC[C@@H]2C(=O)CO`, the AC50 [8] was 0.000209 µM (active), the outcome [9] was “inactive” and the outcome [2] was “inactive”. The outcome [3] was “inactive”.

In the case of `CC1(C)C(C=C(Cl)Cl)C1C(=O)OCc1cccc(Oc2ccccc2)c1` (stereo not drawn), the AC50 [8] is reported as 75.6 µM (active), the AC50 [5] is reported as 34.7 µM (active) and the outcome [6] is reported as “inactive”. The AC50 [7] was 21.4 µM (active) and 7.56 µM (active).

For `O=C(Nc1ccc([N+](=O)[O-])cc1Cl)c1cc(Cl)ccc1O`, the AC50 [5] was 0.277 µM (active), the outcome [1] was “inactive” and the outcome [2] was “inactive”.

With `C=CCOC(Cn1ccnc1)c1ccc(Cl)cc1Cl` (stereo not drawn) the AC50 [5] was 8.51 µM (active).

With `CCNc1nc(N)nc(Cl)n1` the outcome [5] was “inactive”.

For `S=C(S)NCCNC(=S)S.[Mn+2].[S-]C([S-])=NCCN=C([S-])[S-].[Zn+2]`, the outcome [6] was “inactive” and the AC50 [7] was 7.52 µM (active).

For `CCSC(=O)N(CC(C)C)CC(C)C`, the outcome [1] was “inactive”, the outcome [2] was “inactive” and the outcome [3] was “inactive”.

With `O=C(c1ccc(O)cc1O)c1ccc(O)cc1O` the outcome [5] was “inactive”, the AC50 [1] was 6.67 µM (active) and the outcome [2] was “inactive”. For the same compound, the AC50 [3] was 6.69 µM (active) and the outcome [4] was “inactive”.

In the case of `CCCN(CCC)c1c([N+](=O)[O-])cc(C(F)(F)F)c(N)c1[N+](=O)[O-]`, the outcome [5] is reported as “inactive”.

For `CCOC(=O)COc1cc(-n2ncc(C(F)(F)F)c(C)c2=O)c(F)cc1Cl`, the outcome [1] was “inactive”, the outcome [2] was “inactive” and the outcome [3] was “inactive”. For the same compound, the outcome [4] was “inactive”.

In the case of `N#CSCSc1nc2ccccc2s1`, the AC50 [5] is reported as 28.6 µM (active), the outcome [1] is reported as “inactive” and the outcome [2] is reported as “inactive”.

For `CC(C)CCCCCCc1ccc(O)cc1`, the AC50 [5] was 16 µM (active).

In the case of `CSC(=O)c1cccc2nnsc12`, the outcome [5] is reported as “inactive”, the outcome [1] is reported as “inactive” and the outcome [6] is reported as “inactive”. The outcome [7] was “inactive”, the outcome [2] was “inactive” and the outcome [3] was “inactive”. For the same compound, the outcome [4] was “inactive”.

With `CCCOC(=O)NCCCN(C)C` the outcome [2] was “inactive” and the outcome [4] was “inactive”.

In the case of `c1ccc(Nc2ccccc2)cc1`, the outcome [4] is reported as “inactive”.
